Hits are enriched below; roughly 3.4% of the tested compounds scored in any of these assays.
p53ts 32C tox: cytotoxicity in p53ts cells at permissive temperature; Potency, µM (series often up to 46.1 µM), inactives show top-dose activity change, negative = cytotoxicity, usual class: cytotoxic; AID 924; H1299-p53A138V at 32C, ATP luminescence viability, 24 h; 130,000 tested, 0.93% active;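 note: 0% = DMSO and -100% = full killing by reference compound; nearly all actives have a fitted effect of over 55% in size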
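H1299-p53 A138V cells (temperature-sensitive p53) exposed 24 h to up to 46 uM compound at 32C, where p53 is wild-type in conformation. Viability read as ATP luminescence and normalised to DMSO and 100 uM tamoxifen. AC50 fitted with the Hill equation.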
Tau fil binding: binders of human tau filaments. Potency, µM (series often up to 57.1 µM), inactives show at the top dose activity change, negative = inhibition. recombinant tau filaments, thioflavin S fluorescence, 15 h; filaments grown with octadecylsulfate alongside compound. 71,000 tested, 2% active. P10636;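 note: % is set by controls: 0 for no effect and ±100 for the full control effect; actives lower thioflavin S fluorescence by blocking filaments or displacing dye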
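ThS-based fibril read: tau 1 uM final, inducer ODS 30 uM final, 37 C for 15 h, ex 450/em 510 nm.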
Peg3 imprint: induces erasure of genomic imprints in mouse ES cells; Potency, µM (titrated, usually from 60.7 µM), for inactives: top-dose activity change, positive = activation, most hits filed as activators; 110,000 tested, 0.02% active; mouse ES Peg3-LacZ reporter, beta-gal luminescence, 40 h
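Gelatin-coated wells received 300 freshly trypsinized female ES cells with a Peg3LacZ-Neo reporter on the maternal allele, then incubated 40 hours at 37C. BetaGlo was added for 5 minutes at room temperature before a single luminescence read.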
FLuc inh: inhibitors of firefly luciferase | purified firefly luciferase, luminescence, 8 min | 72,000 tested, 2.2% active | Potency, µM (titrated, usually from 57.1 µM), without a hit: at the highest dose activity change, negative = inhibition, most hits filed as inhibitors | P08659; note: % is set by controls: 0 for no effect and ±100 for the full control effect; nearly all actives have a fitted effect of over 40% in size
Target sequence (P08659 whole entry, looked up): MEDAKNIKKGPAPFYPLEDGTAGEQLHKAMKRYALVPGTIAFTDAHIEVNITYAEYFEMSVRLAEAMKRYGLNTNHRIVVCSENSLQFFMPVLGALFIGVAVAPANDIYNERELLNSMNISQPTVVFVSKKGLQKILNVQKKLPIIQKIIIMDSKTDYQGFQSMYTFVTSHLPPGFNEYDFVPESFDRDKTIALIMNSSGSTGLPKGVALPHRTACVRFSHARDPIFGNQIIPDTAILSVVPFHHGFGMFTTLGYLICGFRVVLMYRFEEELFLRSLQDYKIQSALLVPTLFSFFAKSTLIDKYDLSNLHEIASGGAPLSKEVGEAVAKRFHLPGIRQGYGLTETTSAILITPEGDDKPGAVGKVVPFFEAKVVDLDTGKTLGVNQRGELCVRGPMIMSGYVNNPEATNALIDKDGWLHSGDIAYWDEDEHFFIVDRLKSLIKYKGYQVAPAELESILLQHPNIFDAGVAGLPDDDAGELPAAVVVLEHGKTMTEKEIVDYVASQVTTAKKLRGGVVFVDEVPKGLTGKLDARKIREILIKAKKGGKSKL
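qHTS concentration-response profiling: light output of P. pyralis luciferase with luciferin and 10 uM ATP, imidazole buffer pH 7.2. Read by luminescence after 8-min room-temperature incubation.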
p53ts 39C tox: kills p53ts cells at the nonpermissive temperature | H1299-p53A138V viability at 39C, ATP luminescence, 24 h | Potency, µM (titrated, usually from 46.1 µM), for inactives: at the highest dose activity change, negative = cell killing, most hits filed as cytotoxic | 130,000 tested, 1.5% active | AID 902; note: % is set by controls: 0 for no effect and ±100 for the full control effect; nearly all actives have a fitted effect of over 55% in size
Starred values were filed as active, the others as inactive; i = inactive; ? = inconclusive; / = not tested or not shown; ! = a repeat was not active; [ ] = dose if it differs, or a comment. Calls come from the whole dose curve; as a rule, active = well fitted curve in the direction sought with a large enough effect; inconclusive = small, poorly fitted or top-dose-only effect, or another doubt; inactive = no such curve, though single readings can be large; an effect the other way counts as inactive or inconclusive. Potency is the fitted concentration of half-maximal effect.

SMILES | p53ts 32C tox | Tau fil binding | Peg3 imprint | FLuc inh | p53ts 39C tox
CCOc1ccc(-c2cc(C(=O)NCCc3ccc(C)cc3)c3ccccc3n2)cc1 | -20% | / | -13%[10.9 µM] | / | 16µM*
CN1CCc2c(cc(O)c(O)c2Cl)[C@H](c2cccc(Cl)c2)C1 | -16% | -8% | / | 2% | -1%
CCn1cc(C(=O)NCCCOC(C)C)c(=O)c2cc(S(=O)(=O)N(C)C3CCCCC3)ccc21 | 22% | / | 9%[10.9 µM] | / | -7%
COc1ccccc1-c1nc(NC2CC2)c2ccccc2n1 | 3% | 16µM* | -3% | 1%[2.29 µM] | -4%
CCc1ccc(CNc2ccc(N3CCN(C(C)=O)CC3)cc2)cc1 | -9% | 13µM* | 8% | -1% | -8%
CCNc1nc2c(c(=O)[nH]c(=O)n2C)n1Cc1ccc(F)cc1 | -8% | -11% | 5% | 3% | -14%
CCCCS(=O)(=O)/C=C\C1C2C=CC(C2)C1S(=O)(=O)CCCC (configuration not stated) | -1% | -13% | -15% | 6% | -3%
Nc1nc(-c2ccccc2)cc(N2CCCCC2)n1 | 4% | 25µM* | -12% | 1% | 0%
COc1ccc(C=Nc2c(O)ccc3ccccc23)cc1OC | -8%[9.22 µM] | 4µM* | 28%[10.9 µM] | ? | -10%[9.22 µM]
C/C(CCN1CCCc2nc(C)c(C)cc21)=N\O[C@@H](C)c1cn([C@H](CO)Cc2ccccc2)nn1 | 7%[9.22 µM] | / | / | -1%[11.4 µM] | -1%[9.22 µM]
O=C(CSc1nnc2sc3ccccc3n12)c1ccco1 | -18% | -14% | -32% | 16µM* | -8%
Cn1nnc(-c2ccc(OCc3ccccc3F)cc2)n1 | -28% | 35% | -85% | 25µM* | -25%
O=C(Nc1cccc(-c2nc3ncccc3o2)c1)c1cc2ccccc2o1 | ? | i | -16% | 16µM* | -29%
CCOC(=O)C(C)c1nc2ccccc2[nH]c1=O (configuration not stated) | / | / | / | 1%[25.5 µM] | /
Cc1ccc(C(=O)c2sc(Nc3ccc(F)cc3)nc2N)c(C)c1 | 6% | / | -5%[10.9 µM] | / | ?
COCCNC(=O)c1cc(-c2ccc3c(c2)OCO3)on1 | ? | -3% | -78% | 13µM* | ?
COc1cccc(CCc2ccccc2OCC[C@@H]2C[C@@H](O)CN2C)c1 | ? | / | -26% | / | 13µM*
Nc1ccc(-c2nc3ccc(-c4nc5ccc(N)cc5[nH]4)cc3[nH]2)cc1 | -14% | / | 2% | / | 11%
CC1CCN(c2nc(-c3ccc(C(C)(C)C)cc3)nc3ccccc23)CC1 | 16µM* | / | -16%[10.9 µM] | / | 10µM*
Cc1[nH]n2c(=O)cc(C(C)C)nc2c1-c1ccccc1 | -29% | -12% | 4% | 1% | 13µM*
Clc1ccccc1C(c1ccccc1)(c1ccccc1)n1ccnc1 | 35%[20.6 µM] | 15%[25.6 µM] | -21% | 5%[25.5 µM] | 25µM*!
CSCC[C@@H]1NC(=O)C/C=C\[C@@H](C)COC(=O)[C@@H](C)COC1=O | 5%[9.22 µM] | / | / | 2%[11.4 µM] | -10%[9.22 µM]
COc1cc(/C=N/O)ccc1OCc1ccc(C(=O)O)cc1 | 8.9µM* | / | / | 0.32µM* | 8.9µM*
CC(=O)NC12CC3CC(C1)CC(C(=O)OCC(=O)c1ccc4c(c1)OCCO4)(C3)C2 | -15% | -13% | -11% | 4µM* | -16%
COc1ccc(C(=O)Oc2ccc(C(C)=O)cc2)c(OC)c1 | -1% | 2% | -11% | 16µM* | -12%
SMILES | p53ts 32C tox | Tau fil binding | Peg3 imprint | FLuc inh | p53ts 39C tox
CCCOC(=O)Nc1ccc(N2CCCCC2)cc1 | 13µM* | -10% | -44% | 13µM* | 16µM*
COCCNC(=O)c1cccc(Nc2nc3ccccc3n3nnnc23)c1 | 5% | / | -12%[10.9 µM] | / | -7%
CCC(=O)Nc1nc2ccc(S(C)(=O)=O)cc2s1 | -13% | / | / | / | 14%
O=c1oc2c3c4c(cc2cc1-c1nc2ccccc2[nH]1)CCCN4CCC3 | ? | i | -41% | 2µM* | ?
N=c1n(CCO)c2ccccc2n1CCOc1ccc(Cl)cc1Cl | ? | 229% | -33% | 0% | 13µM*
Cc1ccc(C2c3c(-c4cc(C)ccc4O)n[nH]c3C(=O)N2Cc2ccco2)cc1 (configuration not stated) | ? | / | -6%[10.9 µM] | / | 25µM*
Cc1cc2cc3c(cc2nc1SCC(=O)N1CCN(C(=O)c2ccco2)CC1)OCO3 | -15% | 27% | -17% | -2% | -17%
O=C(Nc1ccc2c(c1)OCO2)c1cccc(Cl)c1 | ? | 11% | -84% | 13µM* | ?
O=C(Nc1ccc2nc3ccccc3nc2c1)c1ccccc1 | ? | / | / | / | 10µM*
CCOc1ccccc1/C=C/c1onc(C)c1S(=O)(=O)N1CCC(C(=O)N(CC)CC)CC1 | 13% | / | -8%[10.9 µM] | / | -8%
CN1CCN(c2nc(-c3ccc(N(C)C)cc3)nc3ccccc23)CC1 | ? | 13µM* | -26% | -2%[2.29 µM] | ?
Cc1cc(C(=O)CSc2nc3ccccc3[nH]2)c(C)n1C | -15% | 4% | -23% | 16µM* | -18%
O=C(Cn1cnc2onc(-c3ccc(Cl)cc3)c2c1=O)Nc1ccc(F)cc1 | 2% | / | -11%[10.9 µM] | / | ?
COc1ccccc1-c1nc(-c2ccc(Br)cc2)no1 | -23% | 72% | -50% | 13µM* | ?
CCN(CCCNC(=O)c1cc2c(=O)[nH]c3ccc(C)cc3c2s1)Cc1ccccc1 | 13µM* | / | -23%[10.9 µM] | / | 13µM*
CSc1ccc2c(c1)C(N1CCN(C)CC1)Cc1ccccc1S2 (configuration not stated) | -9% | / | -25% | / | ?
OC[C@@H]1O[C@@H](n2cnc3c(NCc4ccco4)ncnc32)[C@H](O)[C@H]1O | / | 12% | / | -2%[11.4 µM] | /
CCCCCc1c(C)nc(NCc2ccccc2)[nH]c1=O | 14% | 32µM* | -18% | -5% | 8%
Cc1ccc(N(C)C(=O)Cn2ncc3c([nH]c4ccccc43)c2=O)cc1C | -9% | / | / | / | /
N#CCC(=O)N1CCn2c1nc1ccccc12 | -3% | -9% | -9% | -35% | -11%
CCN(CCCNC(=O)c1cc2c(=O)n(C)c3ccccc3c2s1)Cc1ccccc1 | 1% | / | -7%[10.9 µM] | / | 13µM*
CCN(CC)c1ccc(CNC23CN4CN(CN(C4)C2)C3)cc1 | 3% | -9%[11.4 µM] | -10% | -3% | -3%
CS(=O)(=O)c1nc(-c2ccccc2)cc(C(F)(F)F)n1 | 6.3µM* | -28% | -35% | -3% | ?
O=C1C(c2ccncc2)=C(O)c2ccccc21 | 3.2µM* | ? | ? | 13µM* | 6.3µM*
CCCN(CCC)CCNC(=O)C1CCCN(S(=O)(=O)c2cccc3nsnc23)C1 (configuration not stated) | 1% | / | ? | / | 42%
